# USP17 inh = human USP17-like deubiquitinase inhibition | purified USP17, Ub-rhodamine cleavage fluorescence, 3 h | 6.5% of 47,000 active | A8MUK1 | inhibition, % at 50 µM
# USP30 block = inhibitors of human USP30 deubiquitinase. Q70CQ3. 5.3% of 47,000 active. AID 1645860. purified USP30, Ub-rhodamine cleavage fluorescence. inhibition, % at 25 µM
# USP8 inh = human USP8 deubiquitinase inhibition. P40818. purified USP8, Ub-rhodamine cleavage fluorescence, 30 min. inhibition, % at 20 µM. 4.2% of 47,000 active
# Target sequence (P40818 whole entry, looked up): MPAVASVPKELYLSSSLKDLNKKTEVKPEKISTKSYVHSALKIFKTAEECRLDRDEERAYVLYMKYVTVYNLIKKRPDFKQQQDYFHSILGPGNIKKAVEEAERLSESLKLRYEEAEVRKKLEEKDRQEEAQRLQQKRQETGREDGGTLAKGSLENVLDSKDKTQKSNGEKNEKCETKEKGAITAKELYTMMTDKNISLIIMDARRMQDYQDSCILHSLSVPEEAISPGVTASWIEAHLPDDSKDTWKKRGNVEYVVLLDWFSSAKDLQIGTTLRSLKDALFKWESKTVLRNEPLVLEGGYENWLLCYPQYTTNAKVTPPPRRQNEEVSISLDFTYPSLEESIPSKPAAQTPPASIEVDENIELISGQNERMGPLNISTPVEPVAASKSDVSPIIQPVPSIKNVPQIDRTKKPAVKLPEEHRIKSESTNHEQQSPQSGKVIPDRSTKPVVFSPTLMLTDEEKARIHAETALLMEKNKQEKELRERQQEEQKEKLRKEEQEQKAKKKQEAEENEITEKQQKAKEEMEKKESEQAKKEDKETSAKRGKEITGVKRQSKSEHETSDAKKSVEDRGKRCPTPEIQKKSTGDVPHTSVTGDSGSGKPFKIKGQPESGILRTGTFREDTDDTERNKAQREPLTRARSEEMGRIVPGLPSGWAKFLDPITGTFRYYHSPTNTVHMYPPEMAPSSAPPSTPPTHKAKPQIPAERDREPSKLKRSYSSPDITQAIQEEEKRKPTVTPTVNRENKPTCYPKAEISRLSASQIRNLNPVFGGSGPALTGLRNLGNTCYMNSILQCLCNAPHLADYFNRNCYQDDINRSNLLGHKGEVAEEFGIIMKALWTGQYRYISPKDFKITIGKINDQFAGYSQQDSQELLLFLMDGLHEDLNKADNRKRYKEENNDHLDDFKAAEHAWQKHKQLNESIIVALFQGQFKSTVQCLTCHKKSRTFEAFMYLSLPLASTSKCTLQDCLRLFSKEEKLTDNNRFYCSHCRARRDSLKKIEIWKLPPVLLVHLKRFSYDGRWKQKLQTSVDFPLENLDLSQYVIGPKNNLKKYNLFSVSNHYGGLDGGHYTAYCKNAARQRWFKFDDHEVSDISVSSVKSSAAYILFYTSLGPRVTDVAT
# USP28 inh = blocks human USP28 ubiquitin-rhodamine cleavage. Q96RU2. purified USP28, Ub-rhodamine cleavage fluorescence, 30 min. inhibition, % at 25 µM. 3% of 47,000 active
# * marks the source's active call; other numbers are inactive results; i = inactive; x = no result given. This is a sample that favours compounds with a hit; in the whole collection about 14% have one here. Cut-off read from the data, not from the text of the source: active = inhibition above about 30%; inactive = the rest.
SMILES,USP17 inh,USP30 block,USP8 inh,USP28 inh
O=C(NC1CCCCC1)C(c1ccc(F)cc1)N(Cc1ccc2c(c1)OCO2)C(=O)c1ccc(-c2ccccc2)[nH]1 (stereo not given),x,-96,-12,-23
Cn1c(=O)n(Cc2cccc(Cl)c2)c(=O)c2cnc(-c3ccncc3)nc21,-141,-498,-65,-145
Cc1nc(-c2ccc(C(=O)Nc3ccc(F)cc3)cc2)cs1,19,33*,65*,21
COc1cccc(C2CC(=O)Nc3n[nH]c(C)c32)c1OCc1ccccc1C (stereo not given),5,34*,-2,9
CC(C)CC1Nc2ccc(C(=O)NCCCN3CCCC3)cc2NC1=O (stereo not given),38*,5,85*,0
Cc1ccc2nc(-c3cccc(-c4nc5ccc(C)cc5[nH]4)n3)[nH]c2c1,54*,-27,55*,-10
CCc1ccccc1N(C)C(=O)c1noc2c1CCc1sccc1-2,19,29,5,29
Cc1cccc(CNS(=O)(=O)c2c(C)[nH]c(C)c2-c2nnc(C)o2)c1,1,0,2,-3
O=C(c1cccc(F)c1)N1CCN(C(=O)c2cc3ccccc3[nH]2)CC1,-14,-47,-10,-5
Cc1ncnc2c1ncn2[C@@H]1O[C@H](CO)[C@@H](O)[C@H]1O,2,13,-2,2
CC(C)c1nc(CNC(=O)C2CCCCC2)no1,37*,10,25,6
Cc1c(S(=O)(=O)NC2CCCCNC2=O)sc2ccc(Cl)cc12 (stereo not given),51*,10,1,6
Cc1cc(C(=O)N2CCC(C)(c3nccs3)CC2)c2c(C)noc2n1,-4,-5,-27,-10
Cc1ccccc1NC(=O)c1ccn(COc2ccc(Cl)cc2)n1,19,19,19,59*
Cc1ccc(NC2=NC(c3ccco3)n3c(nc(C)cc3=O)N2)c(C)c1 (stereo not given),40*,62*,-8,22
CC(C1CC1)n1nccc1NC(=O)COc1cccc(Cl)c1 (stereo not given),-10,-4,-15,-7
COc1ccccc1-c1coc2cc(OC(=O)c3ccc(C(C)(C)C)cc3)ccc2c1=O,3,-38,13,-14
COc1c(O)cc(CC(=O)O)c(C(C)=O)c1O,81*,34*,21,79*
Cc1ccc(NC(=O)CSc2nnc(Cc3cccc4ccccc34)n2C)c(C)c1,39*,27,-33,49*
COCCCNC(=O)COc1c(-c2ccc(OC)cc2)oc2ccccc2c1=O,23,49*,29,18
Cc1ccc(C(=O)[C@H]2C(/C=C/c3ccccc3)=NO[C@]23C(=O)Nc2ccccc23)cc1,12,17,3,22
COc1ccc(CC(=O)NCc2ccc3[nH]c(C)cc3c2)cc1,56*,-50,14,10
CCc1nnc(-c2nnc(NC3CCN(C)CC3)c3ccccc23)o1,12,32*,3,17
COc1ccccc1CNC(=O)CCCCn1c(=O)c2ccccc2n(Cc2ccc(C)cc2)c1=O,38*,28,29,19
CCOC(=O)C1CCN(C(=O)COc2ccc3c(=O)c(Oc4ccc(F)cc4)c(C)oc3c2)CC1,0,30*,-2,3
SMILES,USP17 inh,USP30 block,USP8 inh,USP28 inh
Cn1nnc2c(N3CCC(C(N)=O)(N4CCCCC4)CC3)nc(Cc3ccc(Cl)cc3Cl)nc21,-17,-12,-10,8
CCn1c(SCc2nc(N)c3ccccc3n2)nc2ccccc21,54*,39*,33*,42*
O=C(Nc1ccc(N2CCN(Cc3ccccc3)C2=O)nc1)C1CCC1,9,17,19,5
COC(=O)c1cc(NC(=O)c2cccc(Cl)c2)c(=O)oc1/C=C/N(C)C,-32,i,-226,-236
NC(=O)C1CCN(C(=O)c2nnn(-c3ccccc3)n2)CC1,16,34*,16,14
CCc1cnc(N2CCC3(CCCN(c4ncc(F)cn4)C3)C2)nc1 (stereo not given),-13,-14,-53,-2
CC(C)(C)c1ccc(C(=O)Nc2ccc(O)cc2C(=O)O)cc1,28,23,14,1
Cc1c(-c2noc(-c3ccccn3)n2)nnn1-c1ccc(F)cc1,72*,61*,-4,0
Cc1cc(-n2c(C)nc3ncccc3c2=O)ccc1NC(=O)c1ccc(C)c([N+](=O)[O-])c1,-1,29,-124,20
Cc1ccc(CNC(=O)c2nn(C)c3c2COc2ccccc2-3)cc1,-1,24,12,25
Cn1c(C(=O)NCCc2c[nH]c3ccccc23)cc2sccc21,11,-1,-90,39*
O=C(CCC(=O)N(c1ccccc1)c1ccccc1)Nc1cccc(C(F)(F)F)c1,18,34*,-32,15
CCN(c1ccc(OC)cc1)S(=O)(=O)N1CCCC(C(=O)NCCN2CCCC2)C1 (stereo not given),9,-3,17,-2
O=C(CCc1cccnc1)N1CCCC2(CCCN2Cc2ccccc2F)C1 (stereo not given),-20,-3,-65,-4
CC(=O)N1CCOc2cc(S(=O)(=O)N3CCCC3c3cc(C)on3)ccc21 (stereo not given),-10,-1,-34,24
Cc1ccc(NC(=O)COc2ccccc2/C=C2/NC(=O)N(Cc3ccc(F)cc3)C2=O)cc1,29,45*,24,39*
COc1cccc(NC(=O)c2cn3c(n2)CCCC3)c1,-6,-6,0,-6
Fc1ccc(Cn2ccc(-c3cnc(-c4ccccc4)s3)n2)cc1,13,11,15,62*
CCn1c(=O)c(N2CCC(C(=O)NCc3cccc(F)c3)CC2)nc2cccnc21,-36,-1,-22,-1
Cc1ccc(C)c(NC(=O)CCc2nc(CSc3nc4ccccc4o3)no2)c1,15,52*,-4,20
Nc1nc(N2CCN(c3ccc(Cl)cc3)CC2)c2[nH]cnc2n1,42*,16,4,-4
CCOC(=O)c1cc2c(ccn2C)n1CC(=O)N(Cc1ccccc1)c1ccc(F)cc1,24,-218,39*,-34
CCOc1ccccc1CNC(=O)CCc1nc2sc3c(c2c(=O)[nH]1)CCCC3,-5,-24,-40,0
CC(=O)Nc1ccc(S(=O)(=O)N2CCCC(C(=O)Nc3cccc4ccccc34)C2)cc1 (stereo not given),26,56*,1,29
CN1C(=O)CCc2cc(NC(=O)c3cc4ccccc4[nH]3)ccc21,33*,-88,-13,-32
COc1ccc(-c2ccnc(SCC(=O)Nc3ccccc3F)n2)cc1,71*,65*,24,23
COc1cc(OC)cc(C(=O)N2CCC(C(=O)Nc3cccc4ccccc34)CC2)c1,1,11,6,12
Cn1c(=O)c(C(=O)N2CCN(c3ccc(Cl)cc3)CC2)nc2cccnc21,5,-21,-38,-3
CN1CC[C@@H]2[C@H]1C(=O)NC[C@H](CCC(=O)NCc1ccco1)N2C,-26,-8,-2,23
CCCCCC(O)/C=C/C(O)C(O)CCCCCCCC(=O)O (stereo not given),-5,-14,-3,-4

# High-throughput results (PubChem)
